The target in assay [1] is Glucocorticoid receptor (Homo sapiens) (UniProt P04150). As to the kind of experiment: qHTS assay for small molecule antagonists of glucocorticoid receptor signaling (AID 588533; active = well fitted inhibition curve with a large enough effect in the signal ratio, with a control signal flat, not every such curve was filed as active; the % refers to the signal ratio; also: % is scaled to controls: 0 for no effect and ±100 for the full control effect). The note with it: HeLa MMTV-bla, GRE beta-lactamase ratio, antagonist mode, 18 h; series mostly up to 76.8 µM. The method, boiled down: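 Antagonist-mode qHTS: compound titrations added to GRE-bla HeLa cells, then dexamethasone 2 nM final; 18 h, 37 C. CCF4 FRET fluorescence normalized to dexamethasone and DMSO; IC50 from Hill fit.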
(In general: Quantitative high-throughput screening tests each substance at several concentrations.)

The target of assay [2] is Vitamin D3 receptor (Homo sapiens) (UniProt P11473). As to the kind of experiment: qHTS assay for small molecule antagonists of vitamin D receptor signaling (AID 588541; calls by dose curve;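 also: receptor activated by calcitriol during compound treatment; % is scaled to controls: 0 for no effect and ±100 for the full control effect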). The settings on record: HEK293T VDR-UAS-bla, beta-lactamase ratio, antagonist mode; series mostly up to 76.7 µM. Put shortly:
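VDR-UAS-bla HEK293T cells in 2% charcoal-stripped FBS were stimulated with 1-alpha,25-dihydroxyvitamin D3 (3 nM final) plus compound for 16 h at 37 C. The beta-lactamase CCF4 readout was normalized to 50 nM agonist and DMSO, and Hill fits gave IC50.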

Assay [3] has as its target Retinoic acid receptor RXR-alpha (Homo sapiens) (UniProt P19793). As to the kind of experiment: qHTS assay for small molecule antagonists of retinoid X receptor alpha signaling (AID 588546; active = well fitted inhibition curve with a large enough effect in the signal ratio, with a control signal flat, not every such curve was filed as active; the % refers to the signal ratio; also: % is scaled to controls: 0 for no effect and ±100 for the full control effect). The note with it: HEK293T RXRa-UAS-bla, beta-lactamase ratio, antagonist mode. Put shortly: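 Beta-lactamase reporter inhibition, read as CCF4 fluorescence ratio (ex 405, em 460/530 nm) after 2 h at RT. HEK293T UAS-bla cells, 2500/well, were stimulated with 9-cis-RA at 500 or 100 nM final alongside test compound for 18 h at 37 C.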

Assay [4] has as its target Muscarinic acetylcholine receptor M1 (Rattus norvegicus) (UniProt P08482). Description: qHTS Assay for Antagonists of Acetylcholine Muscarinic M1 Receptor: Kinetic Measurement of Intracellular Calcium Response (AID 943). Also: nearly all actives have a fitted effect of over 75% in size. Also: potency is read from the fitted curve at half-maximal effect. The note with it: M1-expressing cells, kinetic intracellular calcium fluorescence; series mostly up to 35.3 µM. The method, boiled down: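 CHO cells stably expressing rat M1 were loaded with no-wash Fluo-4 dye for 1 h at 37C, pre-incubated 10 min with compound, then challenged with EC80 carbachol (100 nM final); kinetic calcium read 4 min, peak/basal ratio.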

Assay [5] is described as follows: Cellular Toxicity (caspase-3) N2a (AID 665).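 Also: compound exposure lasted 16 h at 37 °C before readout.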 The note with it: N2a cells, luminescence, normalized: DMSO 0%, 10 µM staurosporine 100%; at 92.2 µM (top of the series). Put shortly: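 Mouse N2a neuroblastoma cells (1500/well) were treated with compounds for 16 h at 37 °C, then caspase-3/7 activity was read by Caspase-Glo luminescence after 1 h at room temperature. Data were normalized to DMSO and 10 uM staurosporine; AC50 from Hill fits.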

For assay [6], the target named is Bile acid receptor (Homo sapiens) (UniProt Q96RI1). As to the kind of experiment: qHTS assay for small molecule agonists of farnesoid X receptor signaling (AID 588527; calls by dose curve;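 also: 0% = vehicle basal and 100% = reference agonist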). The settings on record: HEK293T FXR-UAS-bla, beta-lactamase ratio, 16 h; stronger effect = higher value. Put shortly:
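FXR-UAS-bla HEK293T cells (10% dialyzed FBS) preincubated 5-7 h at 37 C, then compounds at up to 92 uM for 16 h at 37 C. CCF4 beta-lactamase read-out after 2 h RT. Normalized to chenodeoxycholic acid (100 uM) and DMSO; Hill fit gave EC50 and efficacy.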

Assay [7] can be described thus: MultiTox-Fluor Cytotoxicity Assay - LYMP1-001 - Dead Cells (AID 946). Also: potency is read from the fitted curve at half-maximal effect. The note with it: LYMP1-001 lymphoblastoid cells, dead-cell protease fluorescence; series mostly up to 92.2 µM. The method, boiled down:
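LYMP1-001 lymphoblastoid cells (2500/well) treated 16 h at 37 C. Dead-cell protease cleavage of bis-AAF-R110 read at Ex/Em 485/520. Normalized to DMSO and 15 uM tetraoctylammonium bromide; AC50 from Hill fits.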

The nature of assay [8]: Cell Viability - LYMP2-016 (AID 984). Also: % is scaled to controls: 0 for no effect and ±100 for the full control effect; nearly all actives have a fitted effect of over 55% in size. The note with it: LYMP2-016 lymphoblastoid cell viability, qHTS; series mostly up to 92.2 µM. Put shortly:
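qHTS, 1536-well: 2500 LYMP2-016 cells/well, 5 hr 37 C, compound added, 24 hr 37 C, CellTiter-Glo 30 min RT, luminescence. Tetraoctylammonium bromide positive control. AC50 via Hill fit.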

A short description of assay [9]: Cell Viability - LYMP2-024 (AID 988).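 Also: plate controls were DMSO only for no effect and 92 µM tetraoctylammonium bromide for full effect; nearly all actives have a fitted effect of over 60% in size.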 The note with it: LYMP2-024 lymphoblastoid cell viability; series mostly up to 92.2 µM. Put shortly:
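Human lymphoblastoid cells (2500/well) in complete medium were preincubated 5 hr at 37 C, then exposed to compounds for 24 hr at 37 C. Intracellular ATP was read by CellTiter-Glo luminescence; AC50 from Hill-equation fits of concentration-response data.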

Assay [10] is described as follows: qHTS assay for small molecule antagonists of peroxisome proliferator-activated receptor delta signaling (AID 588535).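 Also: cells co-treated with a PPAR-delta agonist as stimulator during compound exposure.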 The note with it: HEK293T PPARd-UAS-bla, beta-lactamase FRET ratio, 18 h; 460 nm channel. Put shortly:
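Cells were seeded at 4000 per well in assay medium containing 2% charcoal/dextran FBS and held 5 hrs at 37 C. Compounds were then added for 18 hrs. CCF4 substrate was applied for 2 hrs at room temperature before fluorescence reading.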

The nature of assay [11]: qHTS assay for small molecule disruptors of the mitochondrial membrane potential - 5 hr assay (AID 651755; calls by dose curve; also: % is scaled to controls: 0 for no effect and ±100 for the full control effect; nearly all actives have a fitted effect of over 40% in size). The note with it: JC-1-type ratio dye; series mostly up to 92.2 µM. The method, boiled down: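 HepG2 cells (2,000/well), attached overnight, exposed to compound 5 hr at 37C, then Mito-MPS dye 30 min. Fluorescence read for monomers (490/535 nm) and aggregates (540/590 nm).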

Assay [12] can be described thus: Cell Viability - Hek293 (AID 427;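 active = compounds whose dose-response curve shows a full or clear partial loss of cell viability, called from curve shape rather than a numeric limit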;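 also: potency is read from the fitted curve at half-maximal effect; cells exposed to compound for 40 hours at 37 °C before reading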). The note with it: qHTS. The method, boiled down: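 HEK293 cells in complete medium were exposed to compound for 40 hr at 37 °C, then cellular ATP was read by CellTiter-Glo luminescence. Data were normalized to DMSO (basal) and 100 uM tamoxifen (100% inhibition), and AC50 came from Hill fits.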
Assay [13] can be described thus: Cell Viability - LYMP2-004 (AID 966).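 Also: plate controls were DMSO only for no effect and tetraoctylammonium bromide control for full effect; nearly all actives have a fitted effect of over 65% in size.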 The note with it: LYMP2-004 lymphoblastoid cell viability, qHTS; series mostly up to 92.2 µM. Put shortly:
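Human lymphoblastoid cells (2500/well) in complete medium were treated with compounds for 24 hr at 37 C, then intracellular ATP was measured by CellTiter-Glo luminescence. AC50 values came from Hill-equation fits of concentration-response data.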

Assay [14] can be described thus: Cell Viability - LYMP2-005 (AID 967).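 Also: plate controls were DMSO only for no effect and 92 µM tetraoctylammonium bromide control for full effect.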 The settings on record: LYMP2-005 lymphoblastoid cell viability; series mostly up to 92.2 µM. Put shortly: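 Steps: seed 2500 LYMP2-005 cells/well, incubate 5 h at 37 C, add compound, incubate 24 h at 37 C, add CellTiter-Glo, wait 30 min at RT, read luminescence. Concentration-response data fitted to Hill equation for AC50.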

A short description of assay [15]: Cell Viability - LYMP2-013 (AID 970).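 Also: 0% = DMSO only and full inhibition = tetraoctylammonium bromide control; nearly all actives have a fitted effect of over 55% in size.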 The settings on record: LYMP2-013 lymphoblastoid cells viability; series mostly up to 92.2 µM. Put shortly: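 Human lymphoblastoid cells, 2500/well, were preincubated 5 hr at 37 C, then treated with compounds for 24 hr at 37 C in complete medium. Intracellular ATP was read by CellTiter-Glo luminescence; AC50 from Hill-equation fits of concentration-response data.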

Assay [16] can be described thus: Cell Viability - LYMP2-002 (AID 977).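 Also: compound exposure lasted 24 h at 37 °C; plate controls were DMSO only for no effect and 92 µM tetraoctylammonium bromide for full effect.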 The settings on record: LYMP2-002 lymphoblastoid cell viability, qHTS; series mostly up to 92.2 µM. The method, boiled down:
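Human lymphoblastoid LYMP2-002 cells, 2500 per well, exposed to compounds for 24 h at 37 C in complete medium; viability read as intracellular ATP by CellTiter-Glo luminescence, AC50 from Hill fits.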

The nature of assay [17]: Cell Viability - LYMP2-010 (AID 981). Also: nearly all actives have a fitted effect of over 55% in size. Also: potency is read from the fitted curve at half-maximal effect. The note with it: LYMP2-010 lymphoblastoid cell viability, qHTS; series mostly up to 92.2 µM. The method, boiled down: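 Human lymphoblastoid LYMP2-010 cells (2500/well) were preincubated 5 hr at 37 C, then exposed to compounds for 24 hr at 37 C in complete medium. Intracellular ATP was measured by CellTiter-Glo luminescence after 30 min at room temperature; AC50 from Hill-fitted concentration-response.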

Assay [18] is described as follows: Cell Viability - LYMP1-002 - Assay at 24 hr (AID 993). Also: % is scaled to controls: 0 for no effect and ±100 for the full control effect. The settings on record: LYMP1-002 lymphoblastoid cells viability; series mostly up to 92.2 µM. Put shortly: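 Human lymphoblastoid LYMP1-002 cells, 2500/well in complete medium, were treated with compounds for 24 h at 37 C; intracellular ATP was read by CellTiter-Glo luminescence. AC50 values came from Hill-equation fits of qHTS concentration-response data.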

Assay [19] can be described thus: qHTS assay for small molecule antagonists of the retinoid-related orphan receptor gamma (ROR-gamma) signaling pathway - cell viability counter screen (AID 720652; active = well fitted curve in the direction sought with a large enough effect in the repeat runs; an effect the other way counts as inactive or inconclusive). The settings on record: RORgamma reporter cell line viability counter screen; series mostly up to 92.2 µM. Put shortly:
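Counter screen in CHO cells carrying TET-inducible ROR-gamma and an ROR response element-luciferase reporter; cells plated 5 hr, compound pinned, doxycycline added, then 16 hr at 37 C. Viability read as intracellular ATP by CellTiter-Glo luminescence.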

Assay [20] in a line: qHTS Assay for Identification of Small Molecule Agonists for Hypoxia Response Element Signaling Pathway (AID 914; active = well fitted activation curve with a large enough effect in the signal ratio, with a control signal flat, not every such curve was filed as active; the % refers to the signal ratio; also: % of control where 0% means no effect). The settings on record: ME-180 (cervical carcinoma) HRE-bla reporter, beta-lactamase ratio, CoCl2, 17 h; activation: stronger effect = higher value. Put shortly:
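qHTS titration; ME-180 HRE-bla cells; EC50 CoCl2 co-treatment, 17 h at 37 degrees Celsius; CCF4 dye, ex 405nm, em 460nm and 530nm; %Activity from ratio; AC50.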

Where “and” joins values, the source holds several entries; their conditions need not be identical. Equal entries are not always repeated. Records with an inconclusive call do not appear. Calls of active or inactive are those of the source. Unless noted, calls follow the shape of the dose curve; as a rule, active = well fitted curve in the direction sought with a large enough effect; inconclusive = small, poorly fitted or top-dose-only effect, or another doubt; inactive = no such curve, though single readings can be large; an effect the other way counts as inactive or inconclusive. Some results are limits rather than exact numbers.

Muscarinic acetylcholine receptor M1 (Rattus norvegicus), sequence (P08482 whole entry, looked up): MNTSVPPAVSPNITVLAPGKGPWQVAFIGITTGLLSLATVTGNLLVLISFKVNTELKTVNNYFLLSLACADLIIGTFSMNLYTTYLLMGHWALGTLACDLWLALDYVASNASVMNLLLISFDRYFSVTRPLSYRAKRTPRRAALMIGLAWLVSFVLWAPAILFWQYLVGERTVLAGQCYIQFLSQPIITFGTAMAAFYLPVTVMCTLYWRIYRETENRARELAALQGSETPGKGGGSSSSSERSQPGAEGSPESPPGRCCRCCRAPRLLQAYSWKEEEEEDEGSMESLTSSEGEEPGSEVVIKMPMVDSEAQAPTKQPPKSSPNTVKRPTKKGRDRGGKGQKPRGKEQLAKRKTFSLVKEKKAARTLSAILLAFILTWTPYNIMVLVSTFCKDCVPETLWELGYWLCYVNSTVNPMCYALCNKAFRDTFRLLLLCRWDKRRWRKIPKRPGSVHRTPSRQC
Vitamin D3 receptor (Homo sapiens), sequence (P11473 whole entry, looked up): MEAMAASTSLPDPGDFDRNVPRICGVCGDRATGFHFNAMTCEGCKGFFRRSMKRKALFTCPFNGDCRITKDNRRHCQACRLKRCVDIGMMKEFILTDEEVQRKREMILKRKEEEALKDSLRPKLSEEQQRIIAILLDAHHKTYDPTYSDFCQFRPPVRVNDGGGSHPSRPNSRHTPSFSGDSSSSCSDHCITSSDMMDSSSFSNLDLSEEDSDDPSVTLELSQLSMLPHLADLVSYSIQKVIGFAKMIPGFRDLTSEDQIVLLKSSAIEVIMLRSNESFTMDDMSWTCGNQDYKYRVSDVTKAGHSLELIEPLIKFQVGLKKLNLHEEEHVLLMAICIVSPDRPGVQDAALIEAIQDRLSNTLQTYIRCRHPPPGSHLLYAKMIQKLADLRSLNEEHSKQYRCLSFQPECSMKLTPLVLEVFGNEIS
Retinoic acid receptor RXR-alpha (Homo sapiens), sequence (P19793 whole entry, looked up): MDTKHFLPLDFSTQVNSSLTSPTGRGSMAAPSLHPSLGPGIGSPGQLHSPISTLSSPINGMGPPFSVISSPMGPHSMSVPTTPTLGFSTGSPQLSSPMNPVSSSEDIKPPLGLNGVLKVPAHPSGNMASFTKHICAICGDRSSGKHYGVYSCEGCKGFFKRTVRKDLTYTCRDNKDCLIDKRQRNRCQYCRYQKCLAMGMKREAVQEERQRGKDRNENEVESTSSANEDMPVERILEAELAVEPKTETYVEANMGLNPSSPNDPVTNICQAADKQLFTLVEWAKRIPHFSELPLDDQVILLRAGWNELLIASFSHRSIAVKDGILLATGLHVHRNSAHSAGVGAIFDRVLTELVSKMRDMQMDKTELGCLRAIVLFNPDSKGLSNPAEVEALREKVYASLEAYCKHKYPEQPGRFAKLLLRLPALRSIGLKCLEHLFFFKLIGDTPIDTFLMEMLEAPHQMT
Glucocorticoid receptor (Homo sapiens), sequence (P04150 whole entry, looked up): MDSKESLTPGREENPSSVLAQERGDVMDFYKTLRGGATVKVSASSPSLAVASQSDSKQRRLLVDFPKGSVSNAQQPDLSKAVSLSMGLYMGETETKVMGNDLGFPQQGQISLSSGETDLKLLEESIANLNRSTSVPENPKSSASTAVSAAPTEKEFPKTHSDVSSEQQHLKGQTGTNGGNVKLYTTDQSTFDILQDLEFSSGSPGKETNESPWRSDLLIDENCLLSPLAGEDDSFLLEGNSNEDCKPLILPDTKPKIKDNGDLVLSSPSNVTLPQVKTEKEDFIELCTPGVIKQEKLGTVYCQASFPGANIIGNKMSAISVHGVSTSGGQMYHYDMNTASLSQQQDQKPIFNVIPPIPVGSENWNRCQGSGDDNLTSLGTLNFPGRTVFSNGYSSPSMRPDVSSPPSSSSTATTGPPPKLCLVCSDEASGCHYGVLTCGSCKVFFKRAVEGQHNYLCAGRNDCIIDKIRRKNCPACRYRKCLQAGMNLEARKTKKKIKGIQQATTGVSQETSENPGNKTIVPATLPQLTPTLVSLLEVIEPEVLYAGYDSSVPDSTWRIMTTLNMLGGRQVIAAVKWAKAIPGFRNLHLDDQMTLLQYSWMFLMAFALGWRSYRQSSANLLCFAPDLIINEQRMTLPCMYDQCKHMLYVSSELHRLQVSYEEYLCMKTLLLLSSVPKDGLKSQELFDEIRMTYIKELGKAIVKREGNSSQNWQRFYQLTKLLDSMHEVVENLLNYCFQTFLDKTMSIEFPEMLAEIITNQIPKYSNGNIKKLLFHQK
Bile acid receptor (Homo sapiens), sequence (Q96RI1 whole entry, looked up): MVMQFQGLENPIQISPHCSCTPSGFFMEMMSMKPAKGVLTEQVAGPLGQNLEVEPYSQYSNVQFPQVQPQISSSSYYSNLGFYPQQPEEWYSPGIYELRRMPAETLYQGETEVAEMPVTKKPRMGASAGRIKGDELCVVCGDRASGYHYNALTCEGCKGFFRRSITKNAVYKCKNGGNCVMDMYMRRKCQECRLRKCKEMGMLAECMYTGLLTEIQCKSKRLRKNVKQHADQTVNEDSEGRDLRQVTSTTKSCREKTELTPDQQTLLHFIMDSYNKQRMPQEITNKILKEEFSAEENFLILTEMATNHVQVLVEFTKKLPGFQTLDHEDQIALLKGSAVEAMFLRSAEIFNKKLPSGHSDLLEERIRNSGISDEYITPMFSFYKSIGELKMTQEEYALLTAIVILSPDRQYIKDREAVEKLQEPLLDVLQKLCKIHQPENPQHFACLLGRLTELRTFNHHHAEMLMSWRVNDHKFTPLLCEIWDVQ

For the compound `ClC1=C(Cl)C2(Cl)C3C4C=CC(C4)C3C1(Cl)C2(Cl)Cl` (configuration not stated), the Potency entry in assay [1] is “inactive”. The result in assay [2] was inactive. In addition, in [3], the max response was -13.5% (inactive).
As to `COc1ccc(OC)c([C@H](O)[C@H](C)N)c1`, in assay [4], the Potency result was “inactive”.
Turning to `O=S1OCC2C(CO1)C1(Cl)C(Cl)=C(Cl)C2(Cl)C1(Cl)Cl` (configuration not stated), the caspase-3 activation in [5] is 12.4% (inactive). Also, the activation in [6] was 2.02% (inactive). In addition, in assay [2], the outcome was inactive. In addition, the max response in assay [3] is -29.4% (inactive).
Regarding `ClC1=C(Cl)C2(Cl)C3C(Cl)C=CC3C1(Cl)C2(Cl)Cl` (configuration not stated), in assay [5], the caspase-3 activation is -3.13% (inactive). In addition, the Potency in assay [7] was 50.1 µM (active). Further, the Potency result in assay [8], in assay [9], in assay [1] and in [11] was “inactive” throughout. The max response was -19.5% in [10] and -17.9% (inactive) in assay [3].
For `ClC(Cl)=C(c1ccc(Cl)cc1)c1ccc(Cl)cc1`, the Potency in assay [12] is > 92 µM (inactive). In addition, the Potency result in assay [7], in [13], in assay [14], in [15], in [16] and in [17] was “inactive” in each case. In addition, the Potency entry in [8], in [9], in [18], in [1] and in assay [11] was “inactive” each time. Besides, the activation in [6] is -9.46% (inactive). In assay [10], the max response is 6.36% and 34.1%. Moreover, the result in assay [2] was inactive.
As to `CCOCN(C(=O)CCl)c1c(C)cccc1CC`, the Potency result in [16], in [11] and in assay [19] was “inactive” in each case. In addition, the Potency in assay [17] is 50.1 µM (active).
As for `CC(C)[C@@]1(NC(=O)[C@@H]2C[C@H]3c4cccc5[nH]cc(c45)C[C@@H]3N(C)C2)O[C@]2(O)[C@H]3CCCN3C(=O)CN2C1=O`, in [20], the activation was 9.33% (inactive).
The same measure, in the same setting: next, `COc1ccc(NC(=O)N2CCC3(CC2)CCN(C(=O)Oc2ccccc2)CC3)cc1`: -18.1% (inactive).
For the compound `CNC(=O)N(C)c1nnc(C(C)(C)C)s1`, the max response in [10] was 22%; in assay [3], -28.5% (inactive). Besides, the outcome in [2] was inactive.
For `CC(C)N(CC[C@@](C(N)=O)(c1ccccc1)c1ccccn1)C(C)C`, the Potency in assay [4] was 4.47 µM (active) and 3.98 µM (active).
For the compound `NC[C@H](O)c1ccc(O)cc1`, the Potency entry in assay [4] is “inactive”.

Values taken from PubChem BioAssay (NCATS).
